Test results taken from article PMC8769072, “Proteome‐scale mapping of binding sites in the unstructured regions of the human proteome” (Molecular Systems Biology, 2022).

What was measured:
[1] = target: YAP1 169-207, P46937
[2] = target: VASP 1-114, P50552
[3] = target: WDR5 21-334, P61964
[4] = target: USP7 53-206, Q93009
USP7 53-206, Q93009, sequence (Q93009 53-206): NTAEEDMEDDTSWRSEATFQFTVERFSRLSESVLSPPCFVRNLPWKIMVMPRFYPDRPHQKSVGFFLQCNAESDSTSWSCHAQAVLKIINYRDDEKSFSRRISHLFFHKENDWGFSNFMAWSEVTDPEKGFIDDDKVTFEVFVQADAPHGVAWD

YAP1 169-207, P46937, sequence (P46937 169-207): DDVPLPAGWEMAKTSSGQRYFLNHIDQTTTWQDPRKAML
VASP 1-114, P50552, sequence (P50552 1-114): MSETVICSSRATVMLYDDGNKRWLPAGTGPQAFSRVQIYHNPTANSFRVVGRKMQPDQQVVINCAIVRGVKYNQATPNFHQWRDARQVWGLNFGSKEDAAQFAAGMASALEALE

## EYQQVPNSDPPRYEFL [MAGEB18, Q96M61]
[1]
  selected by phage display: confidence 2 (active)

## DVVLQSFPPLPSAEIL [KIF23, Q02241]
[2]
  selected by phage display: confidence 2 (active)

## TEVYGEFYPVPPPYSV
[1]
  selected by phage display: confidence 4 (active)

## FPPPPLPDSAIFLPPS [INPPL1, O15357]
[2]
  selected by phage display: confidence 3 (active)

## PAKIETDYWPAPPSLA [DMTN, Q08495]
[2]
  selected by phage display: confidence 2 (active)

## PQNRTSAYSLEHADLG [SIPA1, Q96FS4]
[3]
  selected by phage display: confidence 2 (active)

## SPVFPPPPPEALIPFA [NHSL1, Q5SYE7]
[2]
  selected by phage display: confidence 3 (active)

## VYSMDDFPPPPPHTVA [SHROOM3, Q8TF72]
[2]
  selected by phage display: confidence 4 (active)

## LLNFPPPLPALYELWE [LBR, Q14739]
[2]
  selected by phage display: confidence 2 (active)

## HPPTYVQNVVPQNTPM [ARID2, Q68CP9]
[1]
  selected by phage display: confidence 2 (active)

## QGELLEAPSSSSAPLP [RNF135, Q8IUD6]
[4]
  selected by phage display: confidence 2 (active)

## MAWPKLPAPWLLLATW [ILDR1, Q86SU0]
[2]
  selected by phage display: confidence 2 (active)

## SQVTGMSLQIPSSSTG [MAMLD1, Q13495]
[4]
  selected by phage display: confidence 3 (active)

## ASSAPALETDSSPPPY
[1]
  selected by phage display: confidence 2 (active)

## TVDANGVVSLVGGPSV [SCN1A, P35498]
[4]
  selected by phage display: confidence 3 (active)

## TGTPQESLPTYTQTLR [STPG3, Q8N7X2]
[1]
  selected by phage display: confidence 3 (active)

## IELLPSYSTATLIDEP [SLC34A2, O95436]
[1]
  selected by phage display: confidence 3 (active)

## GISDGPSVSALTNGFD [PARN, O95453]
[4]
  selected by phage display: confidence 3 (active)

## GDLQTWFFPPPPAGSV [TEX44, Q53QW1]
[2]
  selected by phage display: confidence 2 (active)

## DFTAPDVWYPGGMVSR [AR, P10275]
[3]
  selected by phage display: confidence 2 (active)

## SARVNPQDGTNTLTRI [EHMT1, Q9H9B1]
[3]
  selected by phage display: confidence 2 (active)

## ASSSSPSLSGTSYSFS [IPCEF1, Q8WWN9]
[4]
  selected by phage display: confidence 4 (active)

## GSSGSQEQLVSIASSS [PER3, P56645]
[4]
  selected by phage display: confidence 3 (active)

## PPAYEDVVHRPGTPPP [WBP1, Q96G27]
[1]
  selected by phage display: confidence 3 (active)

## HEVVLRTAAPPDYTLA [NLGN1, Q8N2Q7]
[1]
  selected by phage display: confidence 3 (active)

## FPAPPSHWLFGHIQEL [CYP4A11, Q02928]
[2]
  selected by phage display: confidence 2 (active)

## EFPPPPPDVLQTSVDV [XIRP2, A4UGR9]
[2]
  selected by phage display: confidence 4 (active)

## SSSAASTSSSSSAVAS [TRIP12, Q14669]
[4]
  selected by phage display: confidence 2 (active)

## FPPPPPETELPLPPIE [RAPH1, Q70E73]
[2]
  selected by phage display: confidence 3 (active)

## DFPPPPPDLEQLRLTD [VCL, P18206]
[2]
  selected by phage display: confidence 2 (active)

## SARSGYVIQGSSDLIA [SVEP1, Q4LDE5]
[3]
  selected by phage display: confidence 2 (active)

## IPSEEWPNPPTLQEAG [FAF2, Q96CS3]
[2]
  selected by phage display: confidence 4 (active)

## PGSNSTGSEVASMSSQ [ISL1, P61371]
[4]
  selected by phage display: confidence 3 (active)

## LWPDPPHFLYWSGFLG [PAX1, P15863]
[2]
  selected by phage display: confidence 2 (active)

## ARTVLWNPEDLIPLPI [ZC3H4, Q9UPT8]
[3]
  selected by phage display: confidence 2 (active)

## LVPPALDLSWIWPAPP [C1orf159, Q96HA4]
[2]
  selected by phage display: confidence 3 (active)

## TDSIHSAHSSHSLSRD [UNC13B, O14795]
[4]
  selected by phage display: confidence 2 (active)

## EPPPSYDEAVKMAKPR
[1]
  selected by phage display: confidence 3 (active)

## LYPPPSHAAEDSLPPY [TMEM59L, Q9UK28]
[1]
  selected by phage display: confidence 2 (active)

## SMADFPPPEEAFFSVA [KIAA1522, Q9P206]
[2]
  selected by phage display: confidence 2 (active)

## WEQDGGRWLPGHAMAM [RRAD, P55042]
[3]
  selected by phage display: confidence 2 (active)

## SMAPPAYSLYTPEPPP
[1]
  selected by phage display: confidence 3 (active)

## PSAMLPIYPAIDIDAQ [ANKRD17, O75179]
[1]
  selected by phage display: confidence 2 (active)

## ASSSLTVTDSTLWSQS [MAGEA8, P43361]
[4]
  selected by phage display: confidence 3 (active)

## DGKGAKPPEYRNYQIV [MFSD6, Q6ZSS7]
[1]
  selected by phage display: confidence 3 (active)

## NNSLPPYAQGLASPQG [TBP, P20226]
[1]
  selected by phage display: confidence 3 (active)

## ALSDSPSNSSYVETPR [TUBGCP5, Q96RT8]
[4]
  selected by phage display: confidence 3 (active)

## WPDPPDLPTVDPISSS [MRPL43, Q8N983]
[2]
  selected by phage display: confidence 4 (active)

## SIAQPSTSSLHSHSSL [TCF7L2, Q9NQB0]
[4]
  selected by phage display: confidence 3 (active)

## PVQSPLATAASASTSV [PROSER1, Q86XN7]
[4]
  selected by phage display: confidence 3 (active)

## AAATAGAPTALPAYPA [TMEM158, Q8WZ71]
[1]
  selected by phage display: confidence 2 (active)

## VPANGEMSSSHSAQSM [TP73, O15350]
[4]
  selected by phage display: confidence 3 (active)

## SSATLPPPYQLINVPP [GAB1, Q13480]
[1]
  selected by phage display: confidence 4 (active)

## SVLPPSYASDRLSGNN [ALKBH5, Q6P6C2]
[1]
  selected by phage display: confidence 2 (active)

## ADTPPPAYLPPEDPMT [SMAD1, Q15797]
[1]
  selected by phage display: confidence 2 (active)

## NQAVNFLRMSARVDAV [CHMP1B, Q7LBR1]
[3]
  selected by phage display: confidence 2 (active)

## YTREGEPLPPPYSLRE [TPSG1, Q9NRR2]
[1]
  selected by phage display: confidence 3 (active)

## LPPYPEHLTSPLSPAQ [ZNF783, Q6ZMS7]
[1]
  selected by phage display: confidence 2 (active)

## APHPYSPQPPPYHELS [DVL2, O14641]
[1]
  selected by phage display: confidence 3 (active)

## EAFPPPPHFSFPAPLS [SBNO2, Q9Y2G9]
[2]
  selected by phage display: confidence 2 (active)

## IPTSRSTPYKPIDDRI [SPATA5, Q8NB90]
[3]
  selected by phage display: confidence 2 (active)

## SARSTPLTVDRSPDSS [PDZRN4, Q6ZMN7]
[3]
  selected by phage display: confidence 2 (active)
